Results reported in PubChem BioAssay AID1159580 (chemical genetic matrix, 2015).
Where “and” joins values, the source holds several entries; their conditions need not be identical. Identical values can stand only once. Hit rate of the full screen: of about 5,500 compounds, about 2,000 (36%) were called active. Not shown: some 18% with an inconclusive outcome. Rule as the data show it: active = normalized growth mostly below about 0.91 (no sharp cut-off); inconclusive = no clear call, values can overlap the other calls; inactive = mostly above about 0.92. Some of the results follow.

Experiment: chemical genetic growth profiling, strain panel (AID 1159580);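 also: tested at 20 µM; growth read once vehicle control cultures reached saturation at 30 °C; 1 = growth at the plate median or of vehicle wells; lower values mean less growth of the strain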
Settings: S. cerevisiae deletion strains, growth OD

Measured: normalized growth

O=C1CCC(N2C(=O)c3ccccc3C2=O)C(=O)N1 (stereo unspecified)
inactive: locus YAL013W, strain DEP1, stronger effect = lower value 1.02 and 0.99 | locus YAL021C, strain ccr4, stronger effect = lower value 0.999 | locus YAL026C, strain drs2, stronger effect = lower value 1.01 | locus YAL030W, strain snc1, stronger effect = lower value 1.01 | locus YAL040C, strain CLN3, stronger effect = lower value 1.01 | locus YBL061C, strain skt5, stronger effect = lower value 1.02 | locus YBR009C, strain hhf1, stronger effect = lower value 1.03 | locus YBR021W, strain FUR4, stronger effect = lower value 0.995 | locus YBR023C, strain chs3, stronger effect = lower value 1.03 | locus YBR171W, strain sec66, stronger effect = lower value 1.02 | locus YBR229C, strain ROT2, stronger effect = lower value 1.01 | locus YBR231C, strain swc5, stronger effect = lower value 1.01 | locus YBR279W, strain paf1, stronger effect = lower value 1.03 | locus YCL011C, strain gbp2, stronger effect = lower value 1.03 | locus YCL016C, strain dcc1, stronger effect = lower value 1.03 | locus YCL029C, strain bik1, stronger effect = lower value 0.989 | locus YCL061C, strain MRC1 (second series), stronger effect = lower value 1 | locus YCL061C, strain MRC1, stronger effect = lower value 1.01 | locus YCL069W, strain vba3, stronger effect = lower value 1.02 | locus YCR088W, strain abp1, stronger effect = lower value 1.01 | locus YDL005C, strain med2, stronger effect = lower value 1.01 | locus YDL035C, strain GPR1, stronger effect = lower value 1.02 | locus YDL040C, strain nat1, stronger effect = lower value 1.02 | locus YDL074C, strain BRE1, stronger effect = lower value 1.01 | locus YDL101C, strain DUN1, stronger effect = lower value 1.02 | locus YDL134C, strain PPH21, stronger effect = lower value 1.01 | locus YDL185W, strain tfp1, stronger effect = lower value 0.99 | locus YDL192W, strain arf1, stronger effect = lower value 0.992 | locus YDR001C, strain nth1, stronger effect = lower value 1.02 | locus YDR069C, strain doa4, stronger effect = lower value 1.02 | locus YDR101C, strain arx1, stronger effect = lower value 0.971 | locus YDR137W, strain rgp1, stronger effect = lower value 1.01 | locus YDR150W, strain NUM1, stronger effect = lower value 1.01 | locus YDR159W, strain sac3, stronger effect = lower value 0.974 | locus YDR162C, strain NBP2, stronger effect = lower value 1.04 | locus YDR195W, strain ref2 0.977 | locus YDR297W, strain sur2, stronger effect = lower value 1.01 | locus YDR318W, strain mcm21, stronger effect = lower value 0.977 | locus YDR334W, strain swr1, stronger effect = lower value 1.02 | locus YDR335W, strain msn5, stronger effect = lower value 1.02 | locus YDR363W, strain ESC2, stronger effect = lower value 1 | locus YDR388W, stronger effect = lower value 0.991 | locus YDR392W, strain spt3, stronger effect = lower value 0.958 | locus YDR502C, strain sam2, stronger effect = lower value 0.981 | locus YEL003W, strain gim4, stronger effect = lower value 1.02 | locus YEL037C, strain rad23, stronger effect = lower value 1.02 | locus YEL061C, strain CIN8 (second series), stronger effect = lower value 1.02 | locus YEL061C, strain CIN8, stronger effect = lower value 1.01 | locus YER002W, strain NOP16, stronger effect = lower value 1.01 | locus YER015W, strain faa2, stronger effect = lower value 1.02 | locus YER016W, strain bim1, stronger effect = lower value 1 | locus YER110C, stronger effect = lower value 0.99 | locus YER111C, strain swi4, stronger effect = lower value 1.02 | locus YER155C, strain BEM2 (second series), stronger effect = lower value 0.998 | locus YER155C, strain BEM2, stronger effect = lower value 1 | locus YER167W, strain BCK2, stronger effect = lower value 1.01 | locus YFR010W, strain ubp6, stronger effect = lower value 1.02 | locus YGL078C, strain dbp3, stronger effect = lower value 0.997 | locus YGL086W, strain mad1, stronger effect = lower value 0.985 | locus YGL167C, strain pmr1, stronger effect = lower value 1.02 | locus YGL173C, strain kem1, stronger effect = lower value 1.01 | locus YGL227W, strain vid30, stronger effect = lower value 1.02 | locus YGL240W, strain doc1, stronger effect = lower value 0.986 | locus YGL248W, strain PDE1, stronger effect = lower value 1.01 | locus YGL253W, strain hxk2, stronger effect = lower value 1.01 | locus YGR078C, strain PAC10, stronger effect = lower value 1.02 | locus YGR135W, strain pre9, stronger effect = lower value 0.988 | locus YGR229C, strain SMI1, stronger effect = lower value 1.04 | locus YGR252W, strain gcn5, stronger effect = lower value 0.969 | locus YHR013C, strain ard1, stronger effect = lower value 1.04 | locus YHR027C, strain rpn1, stronger effect = lower value 1.01 | locus YHR030C, strain SLT2, stronger effect = lower value 1 and 0.974 | locus YHR079C, strain IRE1 (second series), stronger effect = lower value 0.981 | locus YHR079C, strain IRE1, stronger effect = lower value 0.971 | locus YHR094C, strain hxt1, stronger effect = lower value 0.994 | locus YHR129C, strain ARP1, stronger effect = lower value 1 | locus YHR142W, strain chs7, stronger effect = lower value 1.04 | locus YHR200W, strain rpn10, stronger effect = lower value 0.986 | locus YIL066C, strain RNR3, stronger effect = lower value 1.01 | locus YIL073C, strain SPO22, stronger effect = lower value 1.01 | locus YIL125W, strain kgd1, stronger effect = lower value 0.997 | locus YIR030C, strain dcg1, stronger effect = lower value 0.994 | locus YJL092W, strain hpr5, stronger effect = lower value 1.02 | locus YJL095W, strain BCK1 (second series), stronger effect = lower value 1.02 | locus YJL095W, strain BCK1, stronger effect = lower value 1.01 and 0.98 | locus YJL115W, strain asf1, stronger effect = lower value 1.01 | locus YJL129C, strain trk1, stronger effect = lower value 1.03 | locus YJL134W, strain LCB3, stronger effect = lower value 1.01 | locus YJL154C, strain vps35, stronger effect = lower value 1.01 | locus YJL164C, strain tpk1, stronger effect = lower value 1.03 | locus YJL166W, strain qcr8, stronger effect = lower value 1.03 | locus YJL168C, strain set2, stronger effect = lower value 0.991 | locus YJL187C, strain SWE1 (second series), stronger effect = lower value 1.01 | locus YJL187C, strain SWE1, stronger effect = lower value 1.01 | locus YJR043C, strain POL32, stronger effect = lower value 0.979 | locus YJR066W, strain TOR1, stronger effect = lower value 0.951
